The list is not random: actives were taken first. Their share in the collection is about 2.3%.
ELG1 repair inh: ELG1-dependent DNA repair inhibition; HEK293T ELG1-luciferase reporter, luminescence, 16 h; DNA damage induced by 5-fluorouridine; Potency, µM (series often up to 46.1 µM), inactives show at the highest dose activity change, negative = inhibition, usual class: inhibitors; 330,000 tested, 2.3% active; note: potency is the fitted concentration of half-maximal effect; % is set by controls: 0 for no effect and ±100 for the full control effect; nearly all actives have a fitted effect of over 55% in size
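Luminescence from the luciferase reporter, measured 30 min after ONE-Glo reagent at room temperature, was the read-out. Beforehand, 2,000 cells per well were exposed for 16 hr at 37 °C to 5-fluorouridine together with compound or vehicle.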
TRPV1 potentiator: potentiators of human vanilloid receptor 1 (TRPV1) | 320,000 tested, 0.02% active | TRPV1-expressing cells, Fluo-8 calcium influx, capsaicin EC20 potentiation | AID 540277 | Q8NER1 | potentiation, % at 8.33 µM; in the data active = potentiation above about 80%; inconclusive = between about 30% and that limit; note: 0% is about no effect
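TRPV1-expressing cells were cultured overnight at 35.5C and loaded with Fluo-8 calcium dye for 40 to 90 min at room temperature. After a 10 s baseline, compound was added and calcium influx was read kinetically for 3 min (ex 480/em 520 nm).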
FUS suppressor: FUS proteinopathy suppression in yeast | AID 1347120 | S. cerevisiae FUS-expressing, growth rescue, OD600, 24 h | 390,000 tested, 0.24% active | Potency, µM (doses to about 76.6 µM), usual class: activators;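 note: potency is the fitted concentration of half-maximal effect; plate controls were DMSO vehicle for no effect and reference control for full effect; nearly all actives have a fitted effect of over 55% in size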
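S. cerevisiae expressing FUS from galactose induction served as the toxicity model. Growth after 24hr at 30C, read as absorbance at 600 nm, indicates suppression of toxicity; compounds dosed at several concentrations.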
Giardia killer: kills Giardia lamblia; Giardia lamblia trophozoite viability; activity change, % at 7.66 µM, hits read low; 340,000 tested, 0.15% active; in the data active = activity change below about -80%; inconclusive = between about -30% and that limit;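 note: parasites exposed to compound for two days anaerobically before the ATP read; % is set by controls: 0 for no effect and ±100 for the full control effect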
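Trophozoite viability was measured as ATP-dependent luminescence, read 15-30 min after reagent addition. Before that, parasites at 100 cells/well were exposed to compounds for 48 h, anaerobically, at 37 deg C.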
TRPV1 ag: activates the human vanilloid receptor TRPV1. Q8NER1. TRPV1-expressing cells, Fluo-8 calcium influx, agonist mode. activation, % at 8.33 µM. 320,000 tested, 0.19% active. AID 540275; in the data active = activation above about 80%; inconclusive = between about 30% and that limit; note: 0% is about no effect
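Cells expressing TRPV1 were dye-loaded with Fluo-8 and read kinetically: 10 s baseline, 3 min after compound (agonist portion), then 2 min after EC20 capsaicin (allosteric enhancer portion). Calcium-bound dye fluorescence at 480/520 nm.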
ELG1 FLuc counter: luciferase inhibition in cell-free luciferin readout for ELG1 hits; shares compounds with ELG1 repair inh; cell-free firefly luciferase luminescence counter-screen, ViewLux; Potency, µM (highest dose often 46.1 µM), without a hit: at the top dose activity change, negative = inhibition, actives largely listed as inhibitors; 350 tested, 3% active; note: potency is the fitted concentration of half-maximal effect; % is set by controls: 0 for no effect and ±100 for the full control effect
ELG1-Luc inh: confirmation of human ELG1-dependent DNA repair inhibitors. HEK293T ELG1-luciferase levels, luminescence; cells co-treated with 5-fluorouridine. Potency, µM (titrated, usually from 46.1 µM), for inactives: at the highest dose activity change, negative = inhibition, actives largely listed as inhibitors. 670 tested, 68% active. AID 624248. shares compounds with ELG1 repair inh; note: potency is the fitted concentration of half-maximal effect; % is set by controls: 0 for no effect and ±100 for the full control effect; nearly all actives have a fitted effect of over 55% in size
ELG1 MMS Luc: confirmation of human ELG1 repair inhibitors, MMS stimulated. shares compounds with ELG1 repair inh. HEK293T luciferase-tagged ELG1 level, MMS stimulated. Potency, µM (series often up to 46.1 µM), for inactives: top-dose activity change, negative = inhibition, usual class: inhibitors. 670 tested, 53% active. AID 624249; note: potency is the fitted concentration of half-maximal effect; % is set by controls: 0 for no effect and ±100 for the full control effect; nearly all actives have a fitted effect of over 60% in size
ELG1 5FU viab: confirmation of ELG1 repair inhibitors: viability with 5FU. cell viability with 5-FU, ELG1-dependent repair. AID 624250. Potency, µM (highest dose often 46.1 µM), without a hit: at the top dose activity change, negative = viability loss, usual class: cytotoxic. 670 tested, under 10 active. shares compounds with ELG1 repair inh;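 note: ELG1-luc HEK293T cells cotreated with 5-fluorouridine at 10 µM final; potency is the fitted concentration of half-maximal effect; viability measured 16 h after compound addition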
ELG1 MMS cell: confirmation of ELG1 repair inhibitors: viability with MMS; shares compounds with ELG1 repair inh; Cell viability with MMS, ELG1-dependent DNA repair; Potency, µM (doses to about 46.1 µM), inactives show top-dose activity change, negative = viability loss, actives largely listed as cytotoxic; 670 tested, 33% active; AID 624251;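 note: ELG1-luc HEK293T cells co-treated with 10 µM MMS; potency is the fitted concentration of half-maximal effect; viability read 16 h after compound addition; % is set by controls: 0 for no effect and ±100 for the full control effect; nearly all actives have a fitted effect of over 60% in size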
Cell viab unstim: affects unstimulated cell viability, ELG1 hit counter-screen. shares compounds with ELG1 repair inh. cell viability counter-screen, unstimulated, luminescence. Potency, µM (top dose mostly 45.9 µM), for the others: at the highest dose activity change, negative = loss of viability, most hits filed as cytotoxic. 900 tested, 8% active. AID 624252;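 note: potency is the fitted concentration of half-maximal effect; compound exposure lasted 16 hours before reading; % is set by controls: 0 for no effect and ±100 for the full control effect; nearly all actives have a fitted effect of over 55% in size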
FLuc enzyme: counter-screen for ELG1 repair inhibitors: firefly luciferase inhibition; shares compounds with ELG1 repair inh; purified firefly luciferase, luminescence counter-screen; Potency, µM (series often up to 57.5 µM), for inactives: at the top dose activity, negative = inhibition, usual class: inhibitors; 350 tested, 10% active; note: potency is the fitted concentration of half-maximal effect; % is set by controls: 0 for no effect and ±100 for the full control effect
Active calls of the source: *; i = inactive; ? = inconclusive; · = no result given. Unless noted, calls come from the whole dose curve; as a rule, active = well fitted curve in the direction sought with a large enough effect; inconclusive = small, poorly fitted or top-dose-only effect, or another doubt; inactive = no such curve, though single readings can be large; an effect the other way counts as inactive or inconclusive.

SMILES | ELG1 repair inh | TRPV1 potentiator | FUS suppressor | Giardia killer | TRPV1 ag | ELG1 FLuc counter | ELG1-Luc inh | ELG1 MMS Luc | ELG1 5FU viab | ELG1 MMS cell | Cell viab unstim | FLuc enzyme
O=C(N[C@H]1/C=C\[C@@H](O)CCCC1)OCc1ccccc1 | ? | · | i | 3 | · | · | · | · | · | · | 5% | ·
Cc1cc(C(=O)COC(=O)c2ccc(F)cc2)c(C)n1C | ? | · | · | -10 | · | · | · | · | · | · | ? | ·
OC(CNc1nc(-c2cccnc2)nc2ccccc12)c1ccccc1 (stereo not drawn) | 12µM* | -15 | i | -9 | ? | -9% | 11µM* | 22µM* | 0% | ? | ? | -14%
O=C1c2ccccc2N2C(=O)c3ccccc3[C@H]2N1c1ccccc1 | ? | -13 | i | -13 | ? | -9% | 20µM* | ? | 3% | -17% | -12% | -1%
CC1Cc2cc(-c3csc(NC(=O)Cc4ccccc4)n3)ccc2N1S(C)(=O)=O (stereo not drawn) | 7.3µM* | 6 | i | 6 | 0 | ? | 13µM* | 5.6µM* | ? | ? | 16µM* | -8%
O=C(NCCC1=CCCCC1)c1ccc2c(c1)ncn2-c1cccc(Cl)c1 | · | · | i | · | · | · | · | · | · | · | · | ·
COc1ccc(C(=O)NCC(c2ccco2)S(=O)(=O)c2cccs2)cc1 (stereo not drawn) | · | · | i | · | · | · | · | · | · | · | · | ·
Cc1cnc(C(=O)OCC(=O)c2c(N)n(CC(C)C)c(=O)n(C)c2=O)cn1 | -15% | 16 | i | -26 | 1 | · | · | · | · | · | · | ·
Cc1ccc(-c2nc3cnccn3c2Nc2ccc(C(C)C)cc2)o1 | · | · | · | -22 | · | · | · | · | · | · | · | ·
CCC(Sc1nnc2c3ccccc3n(CC)c2n1)C(=O)Nc1ccc(NC(C)=O)cc1 (stereo not drawn) | · | · | i | · | · | · | · | · | · | · | · | ·
C[C@H]1CN([C@@H](C)CO)C(=O)c2cccc(NC(=O)Nc3ccc(C(F)(F)F)cc3)c2O[C@@H]1CN(C)Cc1ccc(Cl)c(Cl)c1 | 4.6µM* | · | ? | 10 | · | · | 14µM* | 14µM* | ? | 25µM* | 13µM* | ·
COc1ccc(C(=O)Nc2nc(-c3ccccn3)cs2)cc1S(=O)(=O)N1CCOCC1 | 4.1µM* | · | i | -7 | · | · | 13µM* | 22µM* | -2% | 28µM* | ? | ·
COc1ccc(NC(=O)C2CCN(c3ncnc4c3nc3n4CCCCC3)CC2)cc1Cl | 1.8µM* | -27 | i | 0 | ? | 7% | 3.2µM* | ? | ? | ? | ? | -4%
CC(=O)c1c(C)[nH]c(C(=O)Nc2cccc(S(=O)(=O)N3CCCC3)c2)c1C | ? | · | i | -7 | · | · | · | · | · | · | ? | ·
N#Cc1cc2cc3c(cc2nc1SCC(=O)N1CCOCC1)OCO3 | ? | 0 | i | 0 | -3 | 49% | · | · | · | · | 0% | -10%
CCOC(=O)C(=CNc1ccc(C(F)(F)F)cc1)C(=O)OCC | -16% | -26 | i | 3 | 13 | · | · | · | · | · | · | ·
Cc1cc(NC(=O)CSc2nc(CCC3CCCC3)nc3ccccc23)no1 | ? | 11 | i | 3 | 4 | · | · | · | · | · | · | ·

Source: PubChem
